Assay results reported in PubChem BioAssay (EPA / NIEHS).
Several values for one entry are separate records, joined by “and”; a condition that tells them apart may be missing. Equal entries are not always repeated. Records with an inconclusive call do not appear. A structure can be active in one record and inactive in another. Activity calls are given as the source filed them. Rule for the calls: active = hit-call score of the fitted dose curve at least 0.9, where 1 is the maximum; inconclusive = response in the unintended direction; inactive = score below 0.9.

Legend:
[1] = ATG_M_06_XSP2: Attagene TRANS-FACTORIAL Multi-Species (XSP2) HepG2 Assay for M06 Transcription Factor (Internal Marker) (AID 2283811);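 note: internal background marker reporter mRNA measured by RT-PCR and capillary electrophoresis; hits are increases in signal above the DMSO baseline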
In short: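 Cells of the human liver line HepG2 carried transfected reporter transcription units and were treated for 24 h. Induced reporter transcripts were detected by fluorescence after RT-PCR and capillary electrophoresis, with activity fitted in the gain direction against DMSO.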

[2] = test system: turtle Estrogen Receptor (ERa), gene 101933533; experiment: ATG_trERa_XSP2: Attagene TRANS-FACTORIAL Multi-Species (XSP2) HepG2 Assay for turtle Estrogen Receptor (ERa) (AID 2283812);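 note: actives raise reporter signal above DMSO so AC50 reflects agonist activity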
In short: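 Readout is reporter mRNA quantified by RT-PCR with capillary electrophoresis after 24 h compound exposure, increase relative to DMSO. Uses transiently transfected human HepG2 liver cells carrying a chimeric turtle ERa-Gal4 receptor driving GAL4-UAS reporters.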

[3] = biological target: zebrafish Estrogen Receptor (ER1), esr1 (gene 259252) (UniProt P57717); experiment: ATG_zfER1_XSP2: Attagene TRANS-FACTORIAL Multi-Species (XSP2) HepG2 Assay for zebrafish Estrogen Receptor (ER1) (AID 2283816)
In short: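 After 24 h compound exposure, RNA from transfected HepG2 cells was reverse-transcribed and reporter transcripts resolved by capillary electrophoresis. The TRANS format reads exogenous zebrafish ER1-Gal4 chimera activity on GAL4-UAS elements; gain of signal against DMSO.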

[4] = biological target: chicken Estrogen Receptor (ERa), ESR1 (gene 396099) (UniProt P06212); experiment: ATG_chERa_XSP2: Attagene TRANS-FACTORIAL Multi-Species (XSP2) HepG2 Assay for chicken Estrogen Receptor (ERa) (AID 2283817);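 note: actives raise reporter signal above DMSO so AC50 reflects ER activation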
In short: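 Exogenous chicken ERa-Gal4 chimera activity was assessed in transfected human liver HepG2 cells after 24 h of treatment. Induced reporter mRNA was quantified fluorescently by capillary electrophoresis, with DMSO as baseline.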

[5] = test system: frog Estrogen Receptor (ER), gene 398734; experiment: ATG_frER1_XSP2: Attagene TRANS-FACTORIAL Multi-Species (XSP2) HepG2 Assay for frog Estrogen Receptor (ER) (AID 2283821);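 note: hits raise reporter mRNA above DMSO baseline so potency means agonist or activator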
In short: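 Gain-of-signal mRNA reporter assay, HepG2 human liver cells, 24 h dosing; transcripts read by fluorescent RT-PCR fragment analysis, DMSO as negative control.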

[6] = ATG_M_32_XSP2: Attagene TRANS-FACTORIAL Multi-Species (XSP2) HepG2 Assay for M19 Transcription Factor (Internal Marker) (AID 2283826)
In short: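 HepG2 cells transiently transfected with GAL4-UAS reporter transcription units, dosed with compound for 24 h in presence of 3 nM 6-alpha-fluorotestosterone and 1.5 nM norgestrel; reporter mRNA quantified by RT-PCR, FAM labelling, HpaI digestion and capillary electrophoresis.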

[7] = test system: frog Estrogen Receptor (ER2), gene 100174814; experiment: ATG_frER2_XSP2: Attagene TRANS-FACTORIAL Multi-Species (XSP2) HepG2 Assay for frog Estrogen Receptor (ER2) (AID 2283828)
In short: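 Induction of reporter mRNA, baseline set by DMSO, is the endpoint. The panel was run in transfected HepG2 cells over 24 h, with 3 nM 6-alpha-fluorotestosterone and 1.5 nM norgestrel present to stimulate androgen receptor.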

[8] = biological target: Peroxisome proliferator-activated receptor gamma (Homo sapiens) (UniProt P37231); experiment: ATG_hPPARg_XSP2: Attagene TRANS-FACTORIAL Multi-Species (XSP2) HepG2 Assay for human Peroxisome Proliferator-activated Receptor gamma (PPARg) (AID 2283829);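 note: actives raise reporter mRNA above DMSO so AC50 reflects PPARg activation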
In short: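 HepG2 cells transiently transfected with multiplexed GAL4-UAS reporter units for chimeric NR-Gal4 receptors, dosed 24 h. Reporter mRNA quantified by RT-PCR, 6-FAM labeling, HpaI digestion and capillary electrophoresis; gain-of-signal fitted against DMSO baseline.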

[9] = biological target: mouse Peroxisome Proliferator-activated Receptor gamma (PPARg), Pparg (gene 19016) (UniProt P37238); experiment: ATG_mPPARg_XSP2: Attagene TRANS-FACTORIAL Multi-Species (XSP2) HepG2 Assay for mouse Peroxisome Proliferator-activated Receptor gamma (PPARg) (AID 2283830);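 note: hits are gains in reporter mRNA above DMSO so AC50 marks activation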
In short: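 Multiplexed TRANS reporter readout: after 24 h chemical exposure of transfected HepG2 cells (with 3 nM 6-alpha-fluorotestosterone, 1.5 nM norgestrel present), RNA reverse-transcribed, amplified, 6-FAM-labelled and resolved by capillary electrophoresis; mouse PPARg-Gal4 induction scored against DMSO.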

[10] = test system: zebrafish Peroxisome Proliferator-activated Receptor gamma (PPARg), gene 557037; experiment: ATG_zfPPARg_XSP2: Attagene TRANS-FACTORIAL Multi-Species (XSP2) HepG2 Assay for zebrafish Peroxisome Proliferator-activated Receptor gamma (PPARg) (AID 2283833);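 note: actives increase reporter signal over DMSO so AC50 reflects activation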
In short: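 HepG2 cells transiently transfected with GAL4-UAS reporter units expressing a zebrafish PPARg–GAL4 chimera; compound exposure 24 h. Reporter mRNA quantified by RT-PCR with fluorescent labelling and capillary electrophoresis; gain of signal fitted relative to DMSO baseline.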

[11] = biological target: Estrogen receptor beta (Homo sapiens) (UniProt Q92731); experiment: ATG_hERb_XSP2: Attagene TRANS-FACTORIAL Multi-Species (XSP2) HepG2 Assay for human Estrogen Receptor (ERb) (AID 2283813);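 note: actives raise reporter mRNA above DMSO so AC50 reflects agonist induction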
In short: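 Transient TRANS reporter system in HepG2: after 24 h of chemical, RNA is reverse-transcribed, reporter cDNA amplified, FAM-labelled and sized by capillary electrophoresis. Induction of the human ERb-Gal4 reporter is measured relative to DMSO.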

[12] = test system: zebrafish Estrogen Receptor (ER2a), gene 317734; experiment: ATG_zfER2a_XSP2: Attagene TRANS-FACTORIAL Multi-Species (XSP2) HepG2 Assay for zebrafish Estrogen Receptor (ER2a) (AID 2283818);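 note: hits raise reporter mRNA so AC50 reflects activation of zebrafish ER2a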
In short: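 Multiplexed trans-reporter readout: RT-PCR then capillary electrophoresis of reporter transcripts after 24 h compound treatment. Human HepG2 carries transfected zebrafish ER2a-Gal4 chimera; 3 nM 6-alpha-fluorotestosterone plus 1.5 nM norgestrel present. Induction scored against DMSO.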

[13] = test system: chicken Androgen Receptor (AR), gene 422165; experiment: ATG_chAR_XSP2: Attagene TRANS-FACTORIAL Multi-Species (XSP2) HepG2 Assay for chicken Androgen Receptor (AR) (AID 2283819);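 note: hits raise reporter mRNA above DMSO so potency is for activation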
In short: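 Readout is reporter mRNA induction via RT-PCR/capillary electrophoresis after 24 h chemical exposure, positive direction relative to DMSO. Transiently transfected HepG2 express chimeric chicken AR–GAL4; AR stimulated by 3 nM 6-alpha-fluorotestosterone and 1.5 nM norgestrel.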

[14] = biological target: Estrogen receptor (Homo sapiens) (UniProt P03372); experiment: ATG_hERa_XSP2: Attagene TRANS-FACTORIAL Multi-Species (XSP2) HepG2 Assay for human Estrogen Receptor (ERa) (AID 2283827)
In short: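 Trans-activation of exogenous human ERa-Gal4 chimera read in HepG2 as reporter transcript after 24 h exposure; medium included 3 nM 6-alpha-fluorotestosterone and 1.5 nM norgestrel. Quantified by RT-PCR with capillary electrophoresis, positive-direction fitting against DMSO.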

[15] = biological target: Nuclear receptor subfamily 1 group I member 2 (Mus musculus) (UniProt O54915); experiment: ATG_mPXR_XSP2: Attagene TRANS-FACTORIAL Multi-Species (XSP1) HepG2 Assay for mouse Pregnane X Receptor (PXR) (AID 2283831)
In short: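 HepG2 cells transiently transfected with GAL4-UAS reporter units expressing chimeric NR-GAL4 proteins; reporter mRNA measured 24 h after dosing by RT-PCR with 6-FAM labelling and capillary electrophoresis, gain of signal relative to DMSO.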

[16] = ATG_XTT_Cytotoxicity_XSP1: Cytotoxicity Assessment in the Attagene TRANS-FACTORIAL Multi-Species (XSP1) HepG2 Assay (AID 2283810)
In short: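 XTT viability readout taken at 24 hours post-dosing in HepG2 liver cells co-treated with 3 nM 6-alpha-fluorotestosterone. Signal loss relative to DMSO controls reflects cytotoxicity.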

[17] = biological target: GAL4 Transcription Factor (Internal Marker), GAL4 (gene 855828) (UniProt P04386); experiment: ATG_GAL4_XSP2: Attagene TRANS-FACTORIAL Multi-Species (XSP2) HepG2 Assay for GAL4 Transcription Factor (Internal Marker) (AID 2283814);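 note: GAL4 reporter mRNA background control in MRTU transfected cells not a receptor target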
In short: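 Background-control readout: gain-of-signal fitted against DMSO. After 24 h exposure of transfected HepG2 (MRTU, GAL4-UAS reporters; 3 nM 6-alpha-fluorotestosterone, 1.5 nM norgestrel present), transcripts quantified by RT-PCR and capillary electrophoresis fluorescence.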

Chain of Nuclear receptor subfamily 1 group I member 2 (Mus musculus) (O54915 whole entry, looked up, the tested form may be a part): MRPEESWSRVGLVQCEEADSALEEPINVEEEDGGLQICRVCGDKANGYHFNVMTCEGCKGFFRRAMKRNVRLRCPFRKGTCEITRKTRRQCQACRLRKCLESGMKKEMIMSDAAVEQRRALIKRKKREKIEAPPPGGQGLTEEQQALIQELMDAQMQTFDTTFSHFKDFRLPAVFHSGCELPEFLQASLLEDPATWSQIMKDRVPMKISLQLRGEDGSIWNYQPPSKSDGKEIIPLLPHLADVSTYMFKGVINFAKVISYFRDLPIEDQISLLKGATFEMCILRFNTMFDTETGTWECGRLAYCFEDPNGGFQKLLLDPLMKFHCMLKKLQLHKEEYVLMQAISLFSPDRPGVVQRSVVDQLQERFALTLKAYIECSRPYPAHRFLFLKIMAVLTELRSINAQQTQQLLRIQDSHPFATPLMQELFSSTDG
Chain of zebrafish Estrogen Receptor (ER1), esr1 (gene 259252) (P57717 whole entry, looked up, the tested form may be a part): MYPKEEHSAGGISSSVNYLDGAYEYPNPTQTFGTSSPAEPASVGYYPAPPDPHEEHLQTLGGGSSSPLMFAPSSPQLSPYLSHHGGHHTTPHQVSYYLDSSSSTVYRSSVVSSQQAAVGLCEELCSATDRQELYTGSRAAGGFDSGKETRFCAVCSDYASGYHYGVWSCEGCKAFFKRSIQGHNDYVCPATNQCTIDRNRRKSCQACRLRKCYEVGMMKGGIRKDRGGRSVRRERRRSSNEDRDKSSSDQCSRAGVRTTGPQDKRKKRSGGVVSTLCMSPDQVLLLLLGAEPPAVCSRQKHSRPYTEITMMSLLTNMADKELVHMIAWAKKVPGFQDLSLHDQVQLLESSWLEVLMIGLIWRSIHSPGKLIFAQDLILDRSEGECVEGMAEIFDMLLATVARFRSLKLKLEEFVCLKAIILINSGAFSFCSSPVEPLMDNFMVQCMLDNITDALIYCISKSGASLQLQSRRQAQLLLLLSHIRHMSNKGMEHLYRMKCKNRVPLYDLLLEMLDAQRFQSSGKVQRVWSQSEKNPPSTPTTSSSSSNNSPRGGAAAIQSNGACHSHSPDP
Chain of mouse Peroxisome Proliferator-activated Receptor gamma (PPARg), Pparg (gene 19016) (P37238 whole entry, looked up, the tested form may be a part): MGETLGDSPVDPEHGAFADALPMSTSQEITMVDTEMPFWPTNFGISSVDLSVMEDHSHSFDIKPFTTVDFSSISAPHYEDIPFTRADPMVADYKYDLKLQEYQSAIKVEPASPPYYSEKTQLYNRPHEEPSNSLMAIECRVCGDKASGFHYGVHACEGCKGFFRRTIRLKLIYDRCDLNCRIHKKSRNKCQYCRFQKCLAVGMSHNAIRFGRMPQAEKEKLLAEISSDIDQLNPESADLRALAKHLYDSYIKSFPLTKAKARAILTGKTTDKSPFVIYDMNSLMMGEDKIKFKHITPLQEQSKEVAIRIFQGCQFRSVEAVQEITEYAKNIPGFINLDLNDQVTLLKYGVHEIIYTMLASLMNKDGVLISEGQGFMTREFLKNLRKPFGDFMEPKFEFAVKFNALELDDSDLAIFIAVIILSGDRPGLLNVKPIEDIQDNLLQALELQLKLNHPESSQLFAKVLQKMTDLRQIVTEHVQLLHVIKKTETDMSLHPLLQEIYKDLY
Chain of Estrogen receptor beta (Homo sapiens) (Q92731 whole entry, looked up, the tested form may be a part): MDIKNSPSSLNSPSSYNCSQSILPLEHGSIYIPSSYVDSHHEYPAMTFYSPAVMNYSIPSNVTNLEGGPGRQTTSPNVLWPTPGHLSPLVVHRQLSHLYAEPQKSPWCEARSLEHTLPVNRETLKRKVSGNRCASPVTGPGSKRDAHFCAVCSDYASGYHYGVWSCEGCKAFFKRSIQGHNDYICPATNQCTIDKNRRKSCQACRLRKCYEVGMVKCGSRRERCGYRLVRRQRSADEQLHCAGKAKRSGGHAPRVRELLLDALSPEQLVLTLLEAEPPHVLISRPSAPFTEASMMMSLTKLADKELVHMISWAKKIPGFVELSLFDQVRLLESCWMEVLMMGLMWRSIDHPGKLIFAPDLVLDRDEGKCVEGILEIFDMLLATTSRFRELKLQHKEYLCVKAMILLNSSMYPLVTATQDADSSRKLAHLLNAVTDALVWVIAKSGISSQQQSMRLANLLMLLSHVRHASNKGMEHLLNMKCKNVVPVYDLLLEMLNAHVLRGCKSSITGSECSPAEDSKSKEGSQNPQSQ
Chain of Peroxisome proliferator-activated receptor gamma (Homo sapiens) (P37231 whole entry, looked up, the tested form may be a part): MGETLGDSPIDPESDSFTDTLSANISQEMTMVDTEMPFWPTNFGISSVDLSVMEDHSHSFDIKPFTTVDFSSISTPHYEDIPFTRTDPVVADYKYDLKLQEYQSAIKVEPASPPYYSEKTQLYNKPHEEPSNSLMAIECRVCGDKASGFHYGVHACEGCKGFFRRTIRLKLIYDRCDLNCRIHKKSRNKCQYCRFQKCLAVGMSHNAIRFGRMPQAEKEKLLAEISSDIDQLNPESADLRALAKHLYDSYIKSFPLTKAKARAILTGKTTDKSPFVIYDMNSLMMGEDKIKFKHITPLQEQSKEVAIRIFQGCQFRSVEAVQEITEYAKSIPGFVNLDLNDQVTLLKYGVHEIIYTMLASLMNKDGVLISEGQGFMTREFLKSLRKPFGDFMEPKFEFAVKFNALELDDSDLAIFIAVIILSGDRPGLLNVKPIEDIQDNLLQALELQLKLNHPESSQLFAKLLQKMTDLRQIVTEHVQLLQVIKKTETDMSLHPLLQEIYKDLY
Chain of chicken Estrogen Receptor (ERa), ESR1 (gene 396099) (P06212 whole entry, looked up, the tested form may be a part): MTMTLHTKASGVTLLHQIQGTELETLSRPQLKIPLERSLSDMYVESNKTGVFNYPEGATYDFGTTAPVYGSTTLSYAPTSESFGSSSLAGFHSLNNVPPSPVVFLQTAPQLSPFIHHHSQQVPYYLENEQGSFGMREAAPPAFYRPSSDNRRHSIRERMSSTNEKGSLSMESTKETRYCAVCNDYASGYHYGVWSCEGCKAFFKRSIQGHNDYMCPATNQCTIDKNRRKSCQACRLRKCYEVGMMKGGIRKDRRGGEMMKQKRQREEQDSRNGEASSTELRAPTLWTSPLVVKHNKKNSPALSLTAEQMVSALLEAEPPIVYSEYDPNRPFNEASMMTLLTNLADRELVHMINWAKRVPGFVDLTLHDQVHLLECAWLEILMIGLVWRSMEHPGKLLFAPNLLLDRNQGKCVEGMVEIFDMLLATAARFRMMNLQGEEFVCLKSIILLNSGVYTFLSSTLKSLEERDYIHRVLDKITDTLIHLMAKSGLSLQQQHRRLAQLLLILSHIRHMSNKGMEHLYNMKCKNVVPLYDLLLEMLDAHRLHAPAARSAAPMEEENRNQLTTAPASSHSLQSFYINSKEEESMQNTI
Chain of Estrogen receptor (Homo sapiens) (P03372 whole entry, looked up, the tested form may be a part): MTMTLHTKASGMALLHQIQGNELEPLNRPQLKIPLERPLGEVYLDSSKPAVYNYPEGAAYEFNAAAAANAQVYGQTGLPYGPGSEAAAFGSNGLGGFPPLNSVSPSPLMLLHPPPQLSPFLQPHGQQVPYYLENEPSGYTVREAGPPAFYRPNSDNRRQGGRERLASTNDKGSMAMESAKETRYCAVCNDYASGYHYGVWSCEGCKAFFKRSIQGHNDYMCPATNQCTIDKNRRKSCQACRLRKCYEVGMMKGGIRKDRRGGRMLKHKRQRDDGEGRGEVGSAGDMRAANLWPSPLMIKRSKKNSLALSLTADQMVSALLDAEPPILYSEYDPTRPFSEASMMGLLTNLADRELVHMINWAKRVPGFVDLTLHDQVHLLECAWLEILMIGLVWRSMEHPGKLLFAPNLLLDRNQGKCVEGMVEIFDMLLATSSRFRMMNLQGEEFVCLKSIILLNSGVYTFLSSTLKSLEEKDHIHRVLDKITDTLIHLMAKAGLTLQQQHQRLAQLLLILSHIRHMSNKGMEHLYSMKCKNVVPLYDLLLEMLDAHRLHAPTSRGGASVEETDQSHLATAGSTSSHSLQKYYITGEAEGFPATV
Chain of GAL4 Transcription Factor (Internal Marker), GAL4 (gene 855828) (P04386 whole entry, looked up, the tested form may be a part): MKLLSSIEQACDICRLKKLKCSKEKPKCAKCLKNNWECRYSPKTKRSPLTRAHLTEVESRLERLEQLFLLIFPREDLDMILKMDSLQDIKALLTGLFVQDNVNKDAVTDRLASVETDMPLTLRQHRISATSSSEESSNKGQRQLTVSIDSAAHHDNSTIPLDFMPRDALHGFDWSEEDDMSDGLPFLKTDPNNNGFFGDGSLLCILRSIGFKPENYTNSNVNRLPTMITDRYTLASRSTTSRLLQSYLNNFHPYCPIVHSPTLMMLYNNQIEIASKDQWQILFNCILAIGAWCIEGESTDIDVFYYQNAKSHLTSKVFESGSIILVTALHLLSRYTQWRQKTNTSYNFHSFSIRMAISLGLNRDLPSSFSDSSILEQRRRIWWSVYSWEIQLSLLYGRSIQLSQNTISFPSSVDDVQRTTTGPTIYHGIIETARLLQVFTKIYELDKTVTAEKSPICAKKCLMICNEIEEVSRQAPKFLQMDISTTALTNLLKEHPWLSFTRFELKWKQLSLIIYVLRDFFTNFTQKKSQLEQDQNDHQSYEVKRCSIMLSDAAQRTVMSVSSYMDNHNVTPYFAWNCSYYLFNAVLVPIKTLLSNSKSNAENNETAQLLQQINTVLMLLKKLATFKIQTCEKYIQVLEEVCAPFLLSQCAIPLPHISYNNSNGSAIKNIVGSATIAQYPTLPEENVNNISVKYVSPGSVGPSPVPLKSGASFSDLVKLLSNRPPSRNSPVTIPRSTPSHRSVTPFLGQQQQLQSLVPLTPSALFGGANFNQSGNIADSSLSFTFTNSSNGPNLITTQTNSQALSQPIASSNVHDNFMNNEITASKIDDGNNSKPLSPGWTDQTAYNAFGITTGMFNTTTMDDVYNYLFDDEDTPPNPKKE

Compound: O=C1C2(Cl)C3(Cl)C4(Cl)C(Cl)(Cl)C5(Cl)C3(Cl)C1(Cl)C5(Cl)C24Cl (stereo not drawn)
- outcome [1]: inactive
- AC50 [2]: 514 nM (active)
- outcome [3]: inactive
- AC50 [4]: 1.33 µM (active)
- outcome [5]: inactive
- outcome [6]: inactive
- outcome [7]: inactive
- outcome [8]: inactive
- outcome [9]: inactive
- outcome [10]: inactive

Compound: C[C@H]1CCCC(=O)CCC/C=C/c2cc(O)cc(O)c2C(=O)O1
- outcome [1]: inactive
- AC50 [2]: 7 nM (active) and 1.7 nM (active)
- AC50 [11]: 2.99 nM (active)
- outcome [11]: inactive
- AC50 [3]: 9.96 nM (active)
- outcome [3]: inactive
- AC50 [4]: 6.03 nM (active) and 1.45 nM (active)
- AC50 [12]: 24.6 nM (active) and 6.41 nM (active)
- outcome [13]: inactive
- AC50 [5]: 7.04 nM (active) and 6.82 nM (active)
- AC50 [14]: 3.41 nM (active) and 1.59 nM (active)
- AC50 [7]: 5.66 nM (active)
- outcome [7]: inactive
- outcome [8]: inactive
- outcome [9]: inactive
- outcome [10]: inactive

Compound: Oc1ccc(-c2ccccc2)cc1
- outcome [1]: inactive
- AC50 [2]: 1.44 µM (active) and 925 nM (active)
- AC50 [11]: 1.16 µM (active) and 1.68 µM (active)
- AC50 [3]: 4.42 µM (active) and 8.23 µM (active)
- AC50 [4]: 712 nM (active) and 200 nM (active)
- AC50 [12]: 2.6 µM (active) and 1.43 µM (active)
- AC50 [5]: 2.17 µM (active) and 811 nM (active)
- outcome [6]: inactive
- AC50 [7]: 1.75 µM (active) and 690 nM (active)
- AC50 [8]: 63.1 µM (active) and 100 µM (active)
- AC50 [9]: 100 µM (active)
- outcome [9]: inactive
- outcome [15]: inactive
- outcome [10]: inactive

Compound: CC12CC1(C)C(=O)N(c1cc(Cl)cc(Cl)c1)C2=O (stereo not drawn)
- outcome [16]: inactive
- outcome [1]: inactive
- AC50 [2]: 100000 nM (active)
- outcome [2]: inactive
- outcome [11]: inactive
- outcome [17]: inactive
- outcome [3]: inactive
- AC50 [4]: 58.5 µM (active)
- outcome [4]: inactive
- outcome [12]: inactive
- outcome [5]: inactive
- outcome [6]: inactive
- AC50 [7]: 100000 nM (active)
- outcome [7]: inactive
- outcome [8]: inactive
- outcome [9]: inactive
- AC50 [15]: 8.41 µM (active) and 6.41 µM (active)
- outcome [10]: inactive
